From the supplement of paper PMC11417369
Over roughly 25,000 sequences, “ln(normalized median fluorescence intensity)” has its median near 6.7; the highest 2% begin near 10. Only a selection was taken, and the highest values are over-represented in it overall.

tested on: PfHDP1 homeodomain (GST-tagged); assay: gcPBM binding intensity (ln(normalized median fluorescence intensity)); higher = stronger DNA binding
Procedure, shortened: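 Binding intensity is defined as the maximum Masliner-normalised natural-log median intensity across replicate spots for either probe orientation. It was measured on an Agilent 4 × 180k array of primer-extended double-stranded 36-bp intergenic genomic probes and negative controls, to which GST-tagged P. falciparum DNA-binding domains made in E. coli were applied for 1 h in 1× PBS with 1% milk, 0.2 mg/ml BSA, 0.5% salmon testes DNA and 0.03% Triton X-100. Detection was by Alexa488 anti-GST antibody and scanning at 488 nm.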

Sequence	gcPBM binding intensity (ln)
ATATAAAAAAATTGCACACATAAATATATACATATA [CACACA_site1218]	10.1
CAAGCCCTTCTGCTTACACACAGTAATTATTGTGCA [CACACA_site7399]	6.34
TATAAAAATGTGCACACACACACATATTTATATTTA [CACACA_site6826]	10.1
ATATTAAGTTTTATTACACACTCTCAATTTTTATTT [CACACA_site4206]	6.63
TTATATGTATATATAGTGCAGAACAAAAGATTATAT [GTGCAC_site9599]	7.69
CATATATATTTTATATGTACATATATATTTTATATA [XGTACX_site8665]	6.35
TTATTATAAATGTTTTGTACGTACATCCGAAAATAA [XGTACX_site2175]	6.57
TATATATATATATGTGCACACCAATTGTATGTAATA [CACACA_site3888]	10.5
ATATTTTCAGTTCTCCATTATGTTCCCATTATTTTT [CACACA_negctrl_site990]	7.03
ATATAACGAATAATTACACACTATAAAAAAAGATCT [CACACA_site2862]	6.63
ATTTATATTACCCTTGCATGTAGGTGCAATTTTTTT [TGCATGCA_site757]	10.5
TATATAAATGGACACACACACACCTTATAATTATTA [CACACA_site6093]	6.85
AAAGAAATGAAATATACACACATACATAAATACATA [CACACA_site6081]	6.68
CTTTTTTTTTTATGCACACACAATTATACATTCCTT [CACACA_site3877]	10.6
ATATATTATGGGTGTGCACACAATATTTATATGTTC [CACACA_site2270]	10.9
TTTTTTTTTTTTTTTGCACACATTTTAATTATTTTT [CACACA_site341]	9.27
CTCATAGTTGGGTGCACACAAAAAATTAAAAAAATA [CACACA_site3032]	10.3
TTTTTTTAAATTATATGTACATAATTTTAATTTTAT [XGTACX_site5086]	6.43
AAATAATTAGCTATTTGTACATATATACATATTTAT [XGTACX_site4652]	6.37
TATTCTAGTCTGCTTACACACATATTTATATTTATA [CACACA_site7432]	7.53
AAAAAATTAACGAGTGCACACATATTTAGATAAAAT [CACACA_site8958]	10.7
AAAAAAAAAAAAAAAAGTACAAAAATATATATGCAT [XGTACX_site8392]	6.48
TTTTTTTTTTTATGTGCACACAAAAGATGCTTATAT [CACACA_site2347]	10.7

Sequence	gcPBM binding intensity (ln)
TACAAAATAAAAATAATTCTTTCAAAAAATAATAAA [XGTACX_negctrl_site368]	5.86
ATTTATATGCACCATTGTACGTTTTATAAAGTTTGG [XGTACX_site3755]	10.5
TATATTGCAAAAAGTACACACATAAATAAATACATA [CACACA_site6589]	9.04
ATAATACATATAGAAGGTACACTATTATTTTCCTGA [XGTACX_site903]	6.13
ACCCATTGCTCACGTGCACACATAGAAAAATAATTC [CACACA_site4389]	10.7
ACACATACACATTAGGTGCACATAATTCAATATTAC [GTGCAC_site9862]	10.6
TAGTTAACAAATAATGCACACAAATGGATAAAATTA [CACACA_site9240]	10.6
ATATATATTATTTCTACACACATATATATAATATGT [CACACA_site3374]	6.9
TTATTATTCATATATTCACACATTAAAATTTTTCAA [CACACA_site4243]	6.62
TATTTATTTTTTTGCACACATATTTTACATTTTAAT [CACACA_site3181]	10.8
AATATATCAAAAATGATGACATAAATATATTAATTT [GTGCAC_negctrl_site530]	6.13
CATATGTATATGACTACACACAAGGGTGTACCTATA [CACACA_site6670]	6.34
TTTTTTTTTTTTTATTGTACTTATTTTTTTATGTTT [XGTACX_site7725]	5.96
AATAGATTTTTATGCGTGCACACATTTAACAAAAAA	10.3
ATATTATACGCATATGTGCGCATACATTTTTTTGCA [GTGCAC_site9540]	7.53
TATATAATCGAGTGCACACACAAAAAAAAAGTGAAC [CACACA_site1483]	10.4
TATGTACACCCATATACACACCTCTATAATATATAT [CACACA_site4563]	7.13
TATATATATATATATGTGCACTGAAAGAATTATACA [GTGCAC_site9586]	9.76
TAAAAAAAAACATGTGCACACGTTTTATCTACATAA [CACACA_site2336]	10.8
TGCTTTTCTTTTTGCACACTTATGCATATATATATA [CACACA_site2583]	10.8
ACATAAATAAATTAATGTACATATATATTTGTATAT [XGTACX_site3160]	6.32
ATATGTAAAATGAAGATACATACATACATACATACA [CACACA_negctrl_site715]	7.53
GGTATTTTCACATATAGTACACAAAAATAAAATAAA [XGTACX_site2139]	6.68

Sequence	gcPBM binding intensity (ln)
ACTATATATATAAGTGCATGTTCATTATACCTAAAG [TGCATGCA_site696]	7.49
ATATTTTATTTATATACACACACATATATATATTAT [CACACA_site8177]	7.22
AATTAGACATAATATACACACATATATTATATATAT [CACACA_site2691]	6.91
TTTAATTTGATAGACACATGCACACGTGCAATACTT [TGCATGCA_site777]	10.9
TAGACAAAATATAATGCACACTATTATTTTTATTTA [CACACA_site5508]	10.4
AAACAAGTAATTGTTATTATTATTATATTATTATTA [CACACA_negctrl_site402]	6.12
TTATAATTTAATAAATGTACATAAATAATATACATA [XGTACX_site7271]	6.14
ATATCAACTGAATTGTATAGGCGATAAAAGAAAAAA [CACACA_negctrl_site1334]	6.58
AAAATTATAAATCTTGCACACAAAAAAAATAATAAA [CACACA_site8771]	8.27
TTTTGTTTATGTGTGCATTATATTATATTTTTTATT [TGCATGCA_negctrl_site146]	10.2
CATATATACAGTAACACACACAAAAAAATATGAATA [CACACA_site3996]	6.91
CCTCTTAATATGTGCACACTAAATTATAACATAATT [CACACA_site3259]	11.3
TTTATCTAAATATGTGTGCACTCGTTAATTTTTTTT	10.8
GCACCAAAAAAAAGACGTACAGTTATATTAAAATAG [XGTACX_site8926]	6.7
ATTTTGTGCGCACACACATGCAAAAAGAAATATGAT [TGCATGCA_site261]	10.5
TTTAGTGAGTTTGTTGTGCACTGAAAAAATTACAAT	10.4
AAAATTAAAATATATACACACATATATATATTAAAT [CACACA_site4419]	6.25
TGTAGAAATGGGTGCACACACATATATAATATATAT [CACACA_site2507]	10.7
ATATTACACATATATGCACACATTGTAGTTATTTAT [CACACA_site8843]	8.92
TATATATATATATATACATGCATATTTTTTATTTTT [TGCATGCA_site464]	9.46
TATACATATGTATGCACACATACATACACATAGAAT [CACACA_site3480]	9.51
TATAATAATAATAATAGTACGTATTATTAAAAAACT [XGTACX_site10]	6.58
TTATAATAGTTAATATGTACATATTTAATAAATAAT [XGTACX_site3183]	6.23

Sequence	gcPBM binding intensity (ln)
TACTTTTTAGGAAAGTGTACAAGCATATAAGGAATA [XGTACX_site2834]	6.83
CACATATATATGTGTGCATGTTGTATTATATATTTA [TGCATGCA_site632]	8.72
TTGTTTTCACCAAATACACACAAGCATACACCCCAT [CACACA_site2717]	7.34
TTTTATATAAATATCACACACACACGCATGTTTTAA [CACACA_site6187]	6.71
AAAAGATAATTATGCACACACACACCCCCACCCAAC [CACACA_site2570]	10.5
AATTTTATTCATTGAGCACACAAAATAAATTATCAA [CACACA_site9079]	6.73
CTCTATAAATGCTGCACACACATTTAATTATTTAAG [CACACA_site2582]	8.11
TTCCTTTAACCCTGCACACATACATACATTTATATG [CACACA_site3953]	8.51
TTTATTTTAACTTGTTCACACATTTGAATAAATAAA [CACACA_site5064]	6.3
CTTTCTTATTTGAACGCATGCATTTGTACCTTTTAT [TGCATGCA_site671]	6.85
GCTTATGCTCAATATTGTACTTTTTTTATTTATTCA [XGTACX_site8863]	10.6
TATATATATATGTGCACACATATATAATATGTATAA [CACACA_site715]	10.1
ATATATTTTTAGCACAGTACAATATAATTAAATATA [XGTACX_site6779]	7.02
TATTCGAACAAAAATACATGCACATATGCATAATAA [TGCATGCA_site171]	10
TATATATATATAATAGTGCATAAATAAATATATAAA	9
TTCATATATAATTGTACACACAAAAACGACATTGTG [CACACA_site2074]	7.05
ATATATTAAAAACGATGTACCCTGAACTAAAAAAAA [XGTACX_site4986]	6.52
ATTATATATAAGAAGAGTACTGAATATGTGCAATAT [XGTACX_site4471]	11.2
TTTATTTATTATTAAAGTACTAAAATATATTATTAT [XGTACX_site4887]	6.24
AAGTTTTCTTAAAATTGTACTTTTCAAAAATAATCT [XGTACX_site277]	5.83
TTTTTTTTTTTTGGTGCATGCACATTTTGTTTTTTT [TGCATGCA_site570]	10
